In PubChem BioAssay (NCATS):
Unmarked numbers belong to inactive results. Records with an inconclusive call do not appear. Active and inactive are the calls of the source. Unless noted, calls follow the shape of the dose curve; as a rule, active = well fitted curve in the direction sought with a large enough effect; inconclusive = small, poorly fitted or top-dose-only effect, or another doubt; inactive = no such curve, though single readings can be large; an effect the other way counts as inactive or inconclusive.

Tests used:
[1] = target: Lysosomal acid glucosylceramidase (Homo sapiens) (UniProt P04062); assay: Glucocerebrosidase-p2 (AID 348; in the data active = potency below about 10 µM; also: potency is read from the fitted curve at half-maximal effect); conditions: purified GBA, blue fluorogenic substrate, 40 min
Lysosomal acid glucosylceramidase (Homo sapiens), sequence (P04062 whole entry, looked up): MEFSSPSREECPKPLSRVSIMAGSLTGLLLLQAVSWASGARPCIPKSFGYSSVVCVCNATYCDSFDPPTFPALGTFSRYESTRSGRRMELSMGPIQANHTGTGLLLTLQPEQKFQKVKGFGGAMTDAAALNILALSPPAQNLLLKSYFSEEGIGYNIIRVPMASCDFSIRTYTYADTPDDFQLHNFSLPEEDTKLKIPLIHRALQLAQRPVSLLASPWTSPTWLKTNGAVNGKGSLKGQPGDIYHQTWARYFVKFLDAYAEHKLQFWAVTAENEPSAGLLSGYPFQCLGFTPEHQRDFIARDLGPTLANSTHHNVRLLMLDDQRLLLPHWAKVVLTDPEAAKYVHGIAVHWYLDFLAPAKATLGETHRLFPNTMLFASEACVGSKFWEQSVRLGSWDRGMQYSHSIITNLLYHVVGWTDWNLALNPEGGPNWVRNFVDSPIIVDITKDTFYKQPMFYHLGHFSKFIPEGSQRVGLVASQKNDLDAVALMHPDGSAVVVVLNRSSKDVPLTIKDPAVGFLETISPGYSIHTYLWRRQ
Procedure, shortened: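 Compounds titrated from 0.6 nM upwards against 0.2 nM enzyme in pH 5.9 citric acid/KH2PO4, taurocholate, tween-20; blue fluorogenic substrate 80 uM, 40 min room temperature, stopped and read Ex 365/Em 440 for AC50.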

[2] = AP1 Signaling Pathway (AID 357; active = well fitted curve in either direction with a large enough effect, not every such curve was filed as active;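 also: ME-180 reporter cells stimulated with EGF at its EC50 level; % is scaled to controls: 0 for no effect and ±100 for the full control effect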); conditions: ME-180 AP-1-bla reporter, EGF-induced, beta-lactamase ratio, 5 h; at 7.69 µM (top of the series) unless noted
Procedure, shortened: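 In this screen, ME-180 cells in Opti-MEM with 0.5% dialyzed FBS received EC50 EGF and compound titrations for 5 h. AP-1 reporter beta-lactamase was detected via CCF4 ratio, giving AC50 for positive and negative modulators.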

[3] = target: Cytochrome P450 1A2 (Homo sapiens) (UniProt P05177); assay: p450-cyp1a2 (AID 410; calls by dose curve; also: potency is read from the fitted curve at half-maximal effect;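 as to activity change, negative = inhibition: -100% = full effect of reference inhibitor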); conditions: recombinant CYP1A2, luciferin-ME demethylation, luminescence; series mostly up to 57 µM
Cytochrome P450 1A2 (Homo sapiens), sequence (P05177 whole entry, looked up): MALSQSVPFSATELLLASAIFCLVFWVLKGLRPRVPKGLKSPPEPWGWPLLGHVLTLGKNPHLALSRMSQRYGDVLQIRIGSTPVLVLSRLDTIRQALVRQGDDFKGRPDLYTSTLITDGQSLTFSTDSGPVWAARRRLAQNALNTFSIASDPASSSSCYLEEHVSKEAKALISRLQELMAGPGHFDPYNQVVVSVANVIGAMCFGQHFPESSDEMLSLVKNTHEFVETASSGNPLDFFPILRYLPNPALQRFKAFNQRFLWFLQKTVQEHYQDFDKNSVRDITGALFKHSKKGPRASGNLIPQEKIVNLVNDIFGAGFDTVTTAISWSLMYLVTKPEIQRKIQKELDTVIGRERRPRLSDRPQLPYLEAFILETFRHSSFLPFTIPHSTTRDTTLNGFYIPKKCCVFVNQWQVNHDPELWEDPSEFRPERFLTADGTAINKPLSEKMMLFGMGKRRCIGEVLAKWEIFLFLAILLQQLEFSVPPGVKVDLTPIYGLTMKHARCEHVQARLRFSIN
Procedure, shortened: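 Human CYP1A2 (20nM) demethylated Luciferin-ME at its Km (100uM) in 100mM KPO4. After 10 min compound preincubation, NADPH regeneration ran the reaction 60 min at room temperature. Luciferin was read by luminescence, normalized to 57 uM furafylline.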

[4] = NFAT Signaling Pathway (AID 444; active = well fitted curve in either direction with a large enough effect, not every such curve was filed as active;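 also: carbachol stimulus at about its EC50 of 1 µM final; % is scaled to controls: 0 for no effect and ±100 for the full control effect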); conditions: Jurkat NFAT-bla M1, carbachol, beta-lactamase ratio, 5 h; at 7.69 µM (top of the series) unless noted
Procedure, shortened: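 Jurkat cells carrying an NFAT-driven β-lactamase reporter and co-transfected muscarinic M1 receptor were treated with compound plus carbachol (1 uM final, an EC50 level) for 5 h at 37 °C. CCF4 loading followed for 1 h at RT; 460/530 nm ratio gave %activity.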

[5] = Stat Signaling Pathway (AID 446; active = well fitted curve in either direction with a large enough effect, not every such curve was filed as active;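 also: ME-180 cervical cancer cells given 40 pM IL-6 alongside compound; SIE-controlled beta-lactamase reporter measured as 460/530 nm FRET emission ratio; % is scaled to controls: 0 for no effect and ±100 for the full control effect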); conditions: ME-180 SIE beta-lactamase reporter, IL-6 stimulated, 5 h; at 7.69 µM (top of the series) unless noted
Procedure, shortened: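 Reporter line: ME-180 cervical carcinoma, SIE-beta-lactamase. Treatment: compound with 40 pM IL-6, 5 hrs, 37 C, in low-serum OPTI-MEM with 10 mM HEPES pH 7.3. Detection: 460/530 nm fluorescence.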

[6] = target: Glucocorticoid receptor (Homo sapiens) (UniProt P04150); assay: GR-GFP Redistribution (AID 450;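 active = compounds whose dose series gives a full or clear partial fitted curve of increased nuclear translocation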; also: potency is read from the fitted curve at half-maximal effect); conditions: U2OS GR-GFP nuclear translocation, laser cytometry, 2 h
Glucocorticoid receptor (Homo sapiens), sequence (P04150 whole entry, looked up, the tested form may be a part): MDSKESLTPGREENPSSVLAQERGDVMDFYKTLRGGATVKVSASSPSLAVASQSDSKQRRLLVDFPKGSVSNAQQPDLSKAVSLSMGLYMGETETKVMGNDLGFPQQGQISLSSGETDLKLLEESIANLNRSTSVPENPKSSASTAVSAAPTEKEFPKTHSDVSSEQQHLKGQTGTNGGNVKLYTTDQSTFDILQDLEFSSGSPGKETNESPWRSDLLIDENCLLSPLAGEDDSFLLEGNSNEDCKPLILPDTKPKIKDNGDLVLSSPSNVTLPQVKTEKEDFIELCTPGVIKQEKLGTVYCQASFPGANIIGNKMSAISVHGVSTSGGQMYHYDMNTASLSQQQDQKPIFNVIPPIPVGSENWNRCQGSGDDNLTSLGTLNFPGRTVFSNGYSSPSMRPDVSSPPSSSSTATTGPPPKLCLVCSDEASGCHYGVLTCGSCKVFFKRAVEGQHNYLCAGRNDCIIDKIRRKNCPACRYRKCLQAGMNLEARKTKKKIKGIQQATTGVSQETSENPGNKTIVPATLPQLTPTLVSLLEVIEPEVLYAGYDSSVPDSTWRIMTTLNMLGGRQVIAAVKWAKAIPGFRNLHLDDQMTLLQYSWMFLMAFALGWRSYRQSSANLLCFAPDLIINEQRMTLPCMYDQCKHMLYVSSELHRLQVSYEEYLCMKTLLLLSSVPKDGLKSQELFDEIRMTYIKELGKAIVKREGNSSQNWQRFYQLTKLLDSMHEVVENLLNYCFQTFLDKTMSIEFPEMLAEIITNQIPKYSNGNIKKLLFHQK

[7] = target: Glucocorticoid receptor (Homo sapiens) (UniProt P04150); assay: GR-EFC Redistribution (AID 451; calls by dose curve; also: potency is read from the fitted curve at half-maximal effect); conditions: CHO-K1 GR-EFC translocation, beta-gal luminescence, 2 h
Procedure, shortened: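 CHO-K1 cells stably expressing nuclear-localized β-gal enzyme acceptor and GR fused C-terminally to the enzyme donor fragment; ligand-driven nuclear translocation restores β-gal by complementation. Compounds titrated up to 46 uM final, 2 h at 37 °C; luminescence read.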

[8] = target: Mitogen-activated protein kinase 10 (Mus musculus) (UniProt Q61831); assay: JNK3 AlphaScreen Assay (AID 530; active = well fitted curve in either direction with a large enough effect, not every such curve was filed as active;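 also: kinase came from lysate of stimulated human HepG2 cells; signal reports phosphorylation of biotinylated GST-cJun 1-79 at Ser73 with 10 µM ATP; % is scaled to controls: 0 for no effect and ±100 for the full control effect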); conditions: JNK3 lysate, c-Jun phosphorylation; series mostly up to 57.1 µM
Procedure, shortened: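 JNK3 came from HepG2 lysates pre-activated with IL-1beta and TNF-alpha and phosphorylated biotinylated GST-cJun (1-79) at 10 uM ATP, pH 7.6, room temperature. Compounds were titrated. AlphaScreen signal used anti-phospho-cJun (Ser73) antibody.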

[9] = target: 3',5'-cyclic-AMP phosphodiesterase 4B (Homo sapiens) (UniProt Q07343); assay: qHTS Assay for Inhibitors of PDE-IV (AID 607; active = well fitted activation curve with a large enough effect in the main read-out, with a control signal flat, not every such curve was filed as active; also: % of control where 0% means no effect); conditions: HEK293 ACTOne CNG channel cells, membrane potential fluorescence; series mostly up to 22.9 µM
3',5'-cyclic-AMP phosphodiesterase 4B (Homo sapiens), sequence (Q07343 whole entry, looked up): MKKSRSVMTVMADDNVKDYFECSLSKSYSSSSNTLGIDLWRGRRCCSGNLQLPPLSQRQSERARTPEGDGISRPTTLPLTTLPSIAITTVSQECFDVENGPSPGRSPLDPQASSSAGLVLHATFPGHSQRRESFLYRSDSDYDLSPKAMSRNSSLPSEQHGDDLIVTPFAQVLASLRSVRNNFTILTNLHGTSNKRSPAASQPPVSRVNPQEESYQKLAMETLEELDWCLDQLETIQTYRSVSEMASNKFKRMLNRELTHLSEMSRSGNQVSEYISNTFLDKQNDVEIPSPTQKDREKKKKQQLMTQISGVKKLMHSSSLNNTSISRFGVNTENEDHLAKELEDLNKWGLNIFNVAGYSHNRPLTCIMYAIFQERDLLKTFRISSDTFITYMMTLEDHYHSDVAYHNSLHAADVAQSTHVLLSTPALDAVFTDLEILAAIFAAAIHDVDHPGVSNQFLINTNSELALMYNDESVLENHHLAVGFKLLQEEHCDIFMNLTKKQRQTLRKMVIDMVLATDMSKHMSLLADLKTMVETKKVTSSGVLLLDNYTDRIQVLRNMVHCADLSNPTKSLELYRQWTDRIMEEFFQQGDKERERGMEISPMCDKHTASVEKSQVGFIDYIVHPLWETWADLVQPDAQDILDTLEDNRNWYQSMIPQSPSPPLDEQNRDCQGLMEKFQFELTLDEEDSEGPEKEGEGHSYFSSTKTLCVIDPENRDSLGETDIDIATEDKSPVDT
Procedure, shortened: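 Cell-based read-out of cAMP via a modified cyclic nucleotide-gated channel and membrane potential dye (535/590 nm) in HEK293 cells expressing PDE4 endogenously. Compounds tested up to 22.9 uM final; 100 uM RO 20-1724 reference.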

[10] = target: Dual specificity protein kinase CLK4 (Homo sapiens) (UniProt Q9HAZ1); assay: qHTS Assay for Inhibitors of CDC-like Kinase 4 (Kinase-Glo Assay) (AID 1770); conditions: recombinant Clk4, Kinase-Glo ATP depletion luminescence; series mostly up to 66.7 µM; also: nearly all actives have a fitted effect of over 65% in size; also: potency is read from the fitted curve at half-maximal effect
Dual specificity protein kinase CLK4 (Homo sapiens), sequence (Q9HAZ1 whole entry, looked up): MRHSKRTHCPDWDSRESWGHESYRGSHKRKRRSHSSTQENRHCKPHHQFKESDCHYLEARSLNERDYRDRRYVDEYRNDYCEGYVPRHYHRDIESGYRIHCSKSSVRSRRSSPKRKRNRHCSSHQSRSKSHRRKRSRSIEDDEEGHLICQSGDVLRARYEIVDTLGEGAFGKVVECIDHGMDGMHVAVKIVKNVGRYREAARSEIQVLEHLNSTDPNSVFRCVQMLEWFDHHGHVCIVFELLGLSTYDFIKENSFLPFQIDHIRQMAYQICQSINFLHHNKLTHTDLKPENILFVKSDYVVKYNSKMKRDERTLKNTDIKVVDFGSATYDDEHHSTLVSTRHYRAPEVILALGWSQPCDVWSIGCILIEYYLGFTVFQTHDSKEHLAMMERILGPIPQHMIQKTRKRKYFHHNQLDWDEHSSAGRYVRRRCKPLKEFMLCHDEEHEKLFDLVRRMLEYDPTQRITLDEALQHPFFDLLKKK
Procedure, shortened: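 Inhibition was judged from remaining ATP, measured by Ultra-Glo luciferase bioluminescence after Clk4 (25 nM) had acted on RS peptide at 1 uM ATP for 4.5 hours, room temperature.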

[11] = target: Dual specificity protein kinase CLK4 (Homo sapiens) (UniProt Q9HAZ1); assay: qHTS Assay for Inhibitors of CDC-like Kinase 4 (ADP-Glo Assay) (AID 1771); conditions: recombinant CLK4, ADP-Glo luminescence; series mostly up to 80 µM; also: nearly all actives have a fitted effect of over 70% in size; also: potency is read from the fitted curve at half-maximal effect
Procedure, shortened: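 Clk4 (25 nM) was incubated 1 hr at room temperature with 100 uM RS repeat peptide and 1 uM ATP in buffer with 2 mM MgCl2, 0.5 mM EGTA, 2.5 mM DTT. ADP formed was quantified by ADP-Glo luminescence.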

[12] = target: Ubiquitin carboxyl-terminal hydrolase 1 (Homo sapiens) (UniProt O94782); assay: Inhibitors of USP1/UAF1: Pilot qHTS (AID 504865); conditions: purified USP1/UAF1, Ub-rhodamine cleavage fluorescence; series mostly up to 54.9 µM;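 also: rhodamine fluorescence freed from ubiquitin-rhodamine substrate followed over time; top concentration of the series differs between compounds; % is scaled to controls: 0 for no effect and ±100 for the full control effect; nearly all actives have a fitted effect of over 35% in size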
Ubiquitin carboxyl-terminal hydrolase 1 (Homo sapiens), sequence (O94782 whole entry, looked up): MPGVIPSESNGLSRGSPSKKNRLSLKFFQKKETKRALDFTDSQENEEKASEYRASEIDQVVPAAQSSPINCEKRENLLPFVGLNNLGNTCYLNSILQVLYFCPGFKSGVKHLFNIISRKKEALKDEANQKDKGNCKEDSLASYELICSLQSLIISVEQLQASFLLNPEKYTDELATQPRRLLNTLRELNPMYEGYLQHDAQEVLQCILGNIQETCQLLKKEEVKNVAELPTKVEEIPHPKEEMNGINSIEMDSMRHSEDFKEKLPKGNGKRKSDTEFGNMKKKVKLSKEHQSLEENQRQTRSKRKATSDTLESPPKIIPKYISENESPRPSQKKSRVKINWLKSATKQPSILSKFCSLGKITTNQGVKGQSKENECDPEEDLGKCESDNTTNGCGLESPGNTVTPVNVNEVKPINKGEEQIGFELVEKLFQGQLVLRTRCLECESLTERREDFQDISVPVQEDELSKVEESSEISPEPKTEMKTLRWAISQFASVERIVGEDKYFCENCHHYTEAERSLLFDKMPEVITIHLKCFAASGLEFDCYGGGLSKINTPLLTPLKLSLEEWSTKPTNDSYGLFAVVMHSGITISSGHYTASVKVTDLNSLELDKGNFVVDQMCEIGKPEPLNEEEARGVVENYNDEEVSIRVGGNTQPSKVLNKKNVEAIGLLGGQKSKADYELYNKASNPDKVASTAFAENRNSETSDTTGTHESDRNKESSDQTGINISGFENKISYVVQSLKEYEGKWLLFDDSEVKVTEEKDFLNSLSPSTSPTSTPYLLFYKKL
Procedure, shortened: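 Kinetic fluorescence assay: 1nM USP1/UAF1, 15 min compound preincubation, then 150nM Ub-Rho; 480/540 nm.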

[13] = Primary qHTS for small molecule stabilizers of the endoplasmic reticulum resident proteome: Secreted ER Calcium Modulated Protein (SERCaMP) assay (AID 1508630); conditions: SH-SY5Y GLuc-SERCaMP (Gaussia luciferase released on ER calcium loss) secretion, thapsigargin, luminescence; series mostly up to 38.4 µM; also: % is scaled to controls: 0 for no effect and ±100 for the full control effect
Procedure, shortened: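 GLuc-SERCaMP-expressing SH-SY5Y cells, pretreated 16 h with compound, are challenged with thapsigargin to empty ER calcium stores; after 4 h, coelenterazine is added directly to the medium and luminescence is imaged.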

[14] = target: Cytochrome P450 3A4 (Homo sapiens) (UniProt P08684); assay: qHTS Assay for Inhibitors and Substrates of Cytochrome P450 3A4 (AID 884); conditions: recombinant CYP3A4, Luciferin-PPXE luminescence; series mostly up to 57.1 µM; also: potency is read from the fitted curve at half-maximal effect; nearly all actives have a fitted effect of over 50% in size
Cytochrome P450 3A4 (Homo sapiens), sequence (P08684 whole entry, looked up): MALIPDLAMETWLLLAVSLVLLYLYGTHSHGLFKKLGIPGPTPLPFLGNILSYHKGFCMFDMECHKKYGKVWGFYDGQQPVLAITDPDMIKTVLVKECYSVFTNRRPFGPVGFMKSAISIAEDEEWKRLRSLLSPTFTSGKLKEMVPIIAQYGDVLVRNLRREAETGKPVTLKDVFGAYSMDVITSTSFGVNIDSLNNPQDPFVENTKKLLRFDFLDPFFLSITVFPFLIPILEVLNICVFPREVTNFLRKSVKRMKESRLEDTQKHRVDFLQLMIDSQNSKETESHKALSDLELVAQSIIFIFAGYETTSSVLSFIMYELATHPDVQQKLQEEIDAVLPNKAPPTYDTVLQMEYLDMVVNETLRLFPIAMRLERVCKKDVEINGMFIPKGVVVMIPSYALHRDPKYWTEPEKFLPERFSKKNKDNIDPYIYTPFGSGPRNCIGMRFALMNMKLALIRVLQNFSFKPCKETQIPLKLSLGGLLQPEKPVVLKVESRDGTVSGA
Procedure, shortened: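 20 nM human CYP3A4 with 25 uM Luciferin-PPXE (at KM) in 200 mM KPO4, preincubated 10 min with compound; NADPH regeneration started a 60 min RT reaction. Luciferin detected by luminescence, normalized to 57 uM ketoconazole as full inhibition.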

[15] = target: Cytochrome P450 3A4 (Homo sapiens) (UniProt P08684); assay: qHTS Assay for Activators of Cytochrome P450 3A4 (AID 885); conditions: recombinant CYP3A4, Luciferin-PPXE luminescence, 60 min; series mostly up to 57.1 µM; also: nearly all actives have a fitted effect of over 65% in size
Procedure, shortened: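 Signal was normalized against complete inhibition by 57 uM ketoconazole. The reaction used 20nM CYP3A4 with 25uM Luciferin-PPXE, 10-min compound preincubation and a 60-min NADPH-supported step at RT.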

[16] = target: Cytochrome P450 2C19 (Homo sapiens) (UniProt P33261); assay: qHTS Assay for Inhibitors and Substrates of Cytochrome P450 2C19 (AID 899); conditions: recombinant CYP2C19, luciferin-H EGE luminescence; series mostly up to 57.1 µM; also: potency is read from the fitted curve at half-maximal effect; nearly all actives have a fitted effect of over 60% in size
Procedure, shortened: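 Human CYP2C19 (5nM) with Luciferin-H EGE at 10uM (its KM) in 50mM KPO4 was preincubated with compound for 10 min at 37C. NADPH regeneration started a 60 min 37C reaction. Luciferin was read by luminescence, normalized to 57uM ketoconazole.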

[17] = target: Dual specificity protein kinase CLK4 (Homo sapiens) (UniProt Q9HAZ1); assay: qHTS Assay for Inhibitors of CDC-like Kinase 4 (ADP-FP Assay) (AID 1795); conditions: Transcreener ADP fluorescence polarization; series mostly up to 50 µM;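 also: recombinant human CLK4 phosphorylating RS repeat peptide at 1 µM ATP; % is scaled to controls: 0 for no effect and ±100 for the full control effect; nearly all actives have a fitted effect of over 60% in size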
Procedure, shortened: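 Inhibition of ADP formation by 6.25 nM Clk4 is measured using 1 uM ATP and 100 uM RS repeat peptide over one hour. Produced ADP displaces a fluorescent tracer from antibody, lowering polarization.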

[18] = target: Cytochrome P450 2C9 (Homo sapiens) (UniProt P11712); assay: qHTS Assay for Inhibitors and Substrates of Cytochrome P450 2C9 (AID 883); conditions: recombinant CYP2C9, luciferin-H luminescence, 60 min; series mostly up to 57.1 µM; also: % is scaled to controls: 0 for no effect and ±100 for the full control effect; nearly all actives have a fitted effect of over 60% in size
Cytochrome P450 2C9 (Homo sapiens), sequence (P11712 whole entry, looked up): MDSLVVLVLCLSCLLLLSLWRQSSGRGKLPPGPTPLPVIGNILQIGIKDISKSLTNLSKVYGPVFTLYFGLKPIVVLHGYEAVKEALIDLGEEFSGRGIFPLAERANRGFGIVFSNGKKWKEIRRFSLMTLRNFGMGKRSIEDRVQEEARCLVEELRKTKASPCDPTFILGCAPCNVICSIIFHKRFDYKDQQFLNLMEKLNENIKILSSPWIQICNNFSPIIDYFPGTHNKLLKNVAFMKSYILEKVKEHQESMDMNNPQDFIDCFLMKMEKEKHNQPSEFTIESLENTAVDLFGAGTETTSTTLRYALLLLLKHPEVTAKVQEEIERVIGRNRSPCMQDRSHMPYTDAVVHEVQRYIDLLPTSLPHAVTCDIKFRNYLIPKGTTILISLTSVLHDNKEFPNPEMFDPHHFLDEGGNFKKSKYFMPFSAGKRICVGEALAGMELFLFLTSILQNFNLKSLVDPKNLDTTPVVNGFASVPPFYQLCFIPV
Procedure, shortened: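 Human CYP2C9 (10nM) hydroxylated Luciferin-H (100uM, at its KM) to luciferin in 25mM KPO4. Compound was preincubated 10 min at 37C, then NADPH regeneration started a 60 min reaction at 37C. Luminescence was read after detection reagent, normalized to 57uM sulphaphenazole.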

[19] = qHTS Assay for Identification of Small Molecule Agonists for Hypoxia Response Element Signaling Pathway (AID 914; active = well fitted activation curve with a large enough effect in the signal ratio, with a control signal flat, not every such curve was filed as active; the % refers to the signal ratio; also: potency is read from the fitted curve at half-maximal effect); conditions: ME-180 (cervical carcinoma) HRE-bla reporter, beta-lactamase ratio, CoCl2, 17 h; activation: stronger effect = higher value
Procedure, shortened: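 Reporter activity (beta-lactamase, CCF4 460nm/530nm ratio) in HRE-bla ME-180 cells is recorded after 17 h compound exposure with EC50 CoCl2 at 37 degrees Celsius. AC50 values come from titration data.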

| Structure (SMILES) | Potency [1] | activity change, negative = inhibition [2] | Potency [3] | activity change, negative = inhibition [4] | activity, negative = inhibition [5] | Potency [6] | Potency [7] | Potency [8] | Potency [9] | Potency [10] | Potency [11] | Potency [12] | outcome [13] | Potency [14] | Potency [15] | Potency [16] | Potency [17] | activity change, negative = inhibition [18] | Potency [18] | Potency [19] |
| --- | --- | --- | --- | --- | --- | --- | --- | --- | --- | --- | --- | --- | --- | --- | --- | --- | --- | --- | --- | --- |
| Cc1cnc(CNc2cc(-c3ccc(C(=O)N(C)C)cc3)ncn2)cn1 | > 11.4 µM | 19.2% | inactive | 15.2% | 6.75% | > 46 µM | > 46 µM | inactive | inactive | 12.6 µM (active) | 14.1 µM (active) | inactive | inactive |  |  |  |  |  |  |  |
| c1cncc(-c2cc(NCc3cccs3)ncn2)c1 | > 11.4 µM | 19% | 1 µM (active) | 11.4% | 7.74% | > 46 µM | > 46 µM | inactive | inactive | 25.1 µM (active) | 28.2 µM (active) | inactive | inactive | 2.51 µM (active) | inactive |  |  |  |  |  |
| Cc1noc(C)c1-c1ccc2ncnc(N3CCC(C(=O)O)CC3)c2c1 | > 11.4 µM | 8.06% | 25.1 µM (active) | -4.03% | 10.8% | > 46 µM | > 46 µM | inactive |  | 25.1 µM (active) | 25.1 µM (active) | inactive | inactive |  |  |  |  |  |  |  |
| COc1cccc(-c2nc(NCc3ccccc3OC)c3ccccc3n2)c1 |  | 9.52% | 0.631 µM (active) |  | -9.86% | > 46 µM | > 46 µM | inactive |  | inactive | inactive | inactive | inactive | 3.98 µM (active) | inactive | 7.94 µM (active) | inactive |  |  |  |
| CN(C)c1nc(-c2cccnc2)nc2ccccc12 | > 11.4 µM | 12.7% | 0.126 µM (active) | -1.56% | -4.72% | > 46 µM | > 46 µM | inactive | inactive | 28.2 µM (active) | 25.1 µM (active) | inactive | inactive | 7.94 µM (active) | inactive |  |  | 81% [at 2.29 µM] |  |  |
| CN(C)c1ncc2nc(-c3cc(F)cc(F)c3)c(=O)n(Cc3ccc(F)cc3)c2n1 |  |  | inactive |  |  | > 46 µM | > 46 µM | inactive | inactive | inactive | inactive | inactive | inactive |  | inactive |  | inactive |  | inactive | 3.16 µM (active) |
